Consider seven compounds from PubChem BioAssay (NCI).

About 83,000 compounds went through this panel and 20% of them were active in at least one assay; those are over-represented in the sample as a whole.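 Values shown are percent growth following 48 h exposure of cells in 96-well plates to a single concentration of compound; below 10 was considered active.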 Unmarked numbers belong to inactive results. Activity calls are given as the source filed them.

Among the test systems are NCI-H23 lung; NCI-H322M lung; HOP-62 NSCLC; NCI-H460 lung; HOP-92 NSCLC; NCI-H522 lung; A549/ATCC NSCLC; 786-0 renal; COLO 205 colon; DU-145 prostate; K-562 leukemia; MALME-3M melanoma; MDA-MB-231 breast; RXF 393 renal; SF-268 CNS; SF-295 CNS; SF-539 CNS; UACC-257 melanoma; M14 melanoma; HCT-15 colon.
What all share (assay): NCI-60 one-dose screen, 48 h (100 = growth as untreated, 0 = no growth, -100 = all killed)
What all share (details): 10 µM unless noted

As to `O=c1cc(NC2CCN(CCCc3ccccc3)CC2)c2cc(Cl)ccc2o1`, the growth in the experiment with NCI-H23 lung was -1.92% (active); in the experiment with NCI-H322M lung it was 0.794% (active); in the experiment with HOP-62 NSCLC, 0.321% (active); in the experiment on NCI-H460 lung, -6.31% (active); in the experiment with HOP-92 NSCLC, -26.1% (active); with NCI-H522 lung, -31.2% (active). In addition, the growth was 0.692% (active) in the experiment with A549/ATCC NSCLC; 18.1% in the experiment on 786-0 renal; -98.4% (active) in the experiment on COLO 205 colon; 15.5% with DU-145 prostate; 5.97% (active) with K-562 leukemia; -30.4% (active) with MALME-3M melanoma. In addition, the growth with MDA-MB-231 breast is -62.2% (active); with RXF 393 renal it was -25.3% (active); in the experiment with SF-268 CNS it was 17.2%; with SF-295 CNS, -44.1% (active); in the experiment on SF-539 CNS, 19.4%; in the experiment with UACC-257 melanoma it was -31.5% (active). Besides, the values for the growth in the experiment with M14 melanoma and in the experiment with HCT-15 colon were 4.04% (active) and 14.1%, respectively.

Take `CN1C(=O)N(C)C2C1NN=c1s/c(=C\c3c[nH]c4ccccc34)c(=O)n12` (stereo not given): the growth in the experiment with NCI-H23 lung is 38.7%; in the experiment with NCI-H322M lung, 50.4%; in the experiment on HOP-62 NSCLC, 49.2%; in the experiment with NCI-H460 lung it was 1.56% (active); in the experiment on HOP-92 NSCLC it was 114%; in the experiment on NCI-H522 lung, 11.5%. Also, the growth was 24.3% in the experiment on A549/ATCC NSCLC; 23.4% with 786-0 renal; -53.4% (active) with COLO 205 colon; 5.09% (active) in the experiment with DU-145 prostate; 8.94% (active) in the experiment on K-562 leukemia; 60.6% in the experiment on MALME-3M melanoma. Also, the growth in the experiment on MDA-MB-231 breast is 34.7%; with RXF 393 renal it was 44.5%; with SF-268 CNS, 39.1%; with SF-295 CNS, 12.8%; in the experiment on SF-539 CNS it was 2.32% (active); in the experiment on UACC-257 melanoma, 79.5%. For the same compound, the growth is 12.3% in the experiment on M14 melanoma and 11.8% with HCT-15 colon.

As for `Cc1c(C(=O)OCCO)cc(-c2ccc(Cl)cc2)n1-c1ccc(Cl)cc1Cl`, the growth is 77.6% in the experiment with NCI-H23 lung; 84.3% in the experiment on NCI-H322M lung; 89.2% in the experiment with HOP-62 NSCLC; 37.7% in the experiment with NCI-H460 lung; 91.1% in the experiment on HOP-92 NSCLC; 54.7% in the experiment with NCI-H522 lung. The growth with A549/ATCC NSCLC was 47.6%; in the experiment with 786-0 renal, 94.1%; with COLO 205 colon, 108%; with DU-145 prostate, 62.9%; with K-562 leukemia, 33%; with MALME-3M melanoma, 76.2%. The growth in the experiment on MDA-MB-231 breast is 74.2%; in the experiment on RXF 393 renal, 62.8%; with SF-268 CNS, 70.4%; with SF-295 CNS it was 75.3%; in the experiment on SF-539 CNS it was 77.5%; with UACC-257 melanoma it was 82%. For the same compound, the growth is 55.6% with M14 melanoma and 53.6% in the experiment on HCT-15 colon.

Regarding `CCOc1cc2c(cc1OCC)C(c1cc(C)c(O)c(C)c1)NCC2` (stereo not given), the growth in the experiment with NCI-H23 lung is 100%; with NCI-H322M lung, 92.2%; in the experiment with HOP-62 NSCLC, 107%; with NCI-H460 lung it was 100%; with HOP-92 NSCLC it was 88.5%; in the experiment with NCI-H522 lung, 91%. For the same compound, the growth with A549/ATCC NSCLC is 95.5%; in the experiment with 786-0 renal, 94.3%; with COLO 205 colon it was 106%; in the experiment with DU-145 prostate, 111%; with K-562 leukemia it was 78.6%; with MALME-3M melanoma, 99.1%. The growth in the experiment with MDA-MB-231 breast is 95.7%; in the experiment on RXF 393 renal, 99.4%; in the experiment with SF-268 CNS, 103%; in the experiment on SF-295 CNS, 93.1%; in the experiment on SF-539 CNS, 109%; in the experiment with UACC-257 melanoma, 94.3%. Moreover, the results for the growth with M14 melanoma and in the experiment with HCT-15 colon were 98.5% and 91.2%, respectively.

With `O=C(c1nc2ccccc2[nH]1)C1C(c2ccc(F)cc2)C2CC3CCCCC3N2[C@@]12C(=O)Nc1ccc(Cl)cc12` (stereo not given in full), the growth was 57.2% in the experiment with NCI-H23 lung; 60.6% in the experiment with NCI-H322M lung; 71.8% in the experiment on HOP-62 NSCLC; 21.4% with NCI-H460 lung; 44.2% with HOP-92 NSCLC; 57.3% with NCI-H522 lung. The growth is 29.3% with A549/ATCC NSCLC; 48.3% in the experiment with 786-0 renal; 40.3% in the experiment on COLO 205 colon; 60.5% in the experiment with DU-145 prostate; 29.4% with K-562 leukemia; 42.6% in the experiment with MALME-3M melanoma. The growth is 43.3% with MDA-MB-231 breast; 9.81% (active) in the experiment on RXF 393 renal; 57% in the experiment on SF-268 CNS; 29% in the experiment with SF-295 CNS; 55.5% in the experiment on SF-539 CNS; 58.9% in the experiment on UACC-257 melanoma. In addition, the growth was 40.7% in the experiment with M14 melanoma and 28% in the experiment on HCT-15 colon.

`Cc1ccc(NCCNCC(O)CO)c2c(=O)c3ccccc3sc12` (stereo not given): the growth with NCI-H23 lung was 29.6%; in the experiment with NCI-H322M lung, 25.1%; with HOP-62 NSCLC it was 20.3%; with NCI-H460 lung, -66.3% (active); in the experiment on HOP-92 NSCLC it was -2.88% (active); with NCI-H522 lung, 26.6%. Also, the growth in the experiment on A549/ATCC NSCLC was -2.08% (active); in the experiment with 786-0 renal it was 27.1%; with COLO 205 colon, -87.2% (active); in the experiment with DU-145 prostate, 11.9%; with K-562 leukemia it was -13.4% (active); in the experiment on MALME-3M melanoma, -12.4% (active). Also, the growth in the experiment with MDA-MB-231 breast is -15.9% (active); with RXF 393 renal, 13.8%; with SF-268 CNS it was 29.3%; in the experiment with SF-295 CNS, 25.4%; in the experiment on SF-539 CNS, 47.3%; in the experiment on UACC-257 melanoma it was 6.52% (active). The figures for the growth in the experiment with M14 melanoma and with HCT-15 colon were -71% (active) and -37.2% (active), respectively.

Regarding `O=C1/C(=C\c2ccc[nH]2)c2ccccc2N1c1ccccc1`, the growth with NCI-H23 lung is 87.9%; with NCI-H322M lung, 91.7%; with HOP-62 NSCLC, 106%; in the experiment on NCI-H460 lung it was 95.8%; with HOP-92 NSCLC it was 96%; with NCI-H522 lung, 75.5%. Further, the growth in the experiment with A549/ATCC NSCLC is 96%; with 786-0 renal, 98.1%; in the experiment on COLO 205 colon, 108%; in the experiment with DU-145 prostate it was 112%; in the experiment on K-562 leukemia, 90.9%; in the experiment on MALME-3M melanoma, 103%. Moreover, the growth in the experiment on MDA-MB-231 breast is 84.4%; in the experiment on RXF 393 renal, 105%; in the experiment on SF-268 CNS, 101%; in the experiment on SF-295 CNS, 104%; with SF-539 CNS it was 94%; in the experiment on UACC-257 melanoma, 110%. Further, the growth is 109% in the experiment with M14 melanoma and 82.7% in the experiment with HCT-15 colon.
